Assay results as given in PubChem BioAssay AID463190 (Sanford-Burnham Center for Chemical Genomics, 2010).
About 7,300 (2.2%) of roughly 330,000 compounds were called active. For the sample, actives were picked, then their nearest neighbours and some compounds at random. Values without a mark were called inactive.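 How the source made its calls: active means inhibition of at least 40%; inactive means the rest.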

Assay: growth inhibition of tim10-1 ts yeast – luminescence, uHTS, primary screen (AID 463190);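 further: mutant grown at 25 °C; 0% = DMSO wells with yeast and 100% = wells holding no yeast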
Details: S. cerevisiae tim10-1 ts strain growth, BacTiter-Glo, 24 h; at 20 µM; stronger effect = higher value

With `Brc1ccc(C2=CC(c3ccco3)n3ncnc3N2)cc1` (centres undefined) the inhibition was 48.2% (active).
In the case of `CN=c1scc(-c2cc(OC)ccc2OC)n1/N=C/c1c(C)[nH]c2ccccc12`, the inhibition is reported as 46% (active).
In the case of `COc1cc(/C=C2/C(=O)ON=C2C)ccc1OCc1ccccc1F`, the inhibition is reported as 49% (active).
In the case of `COc1ccccc1CSc1ncc(-c2ccc([N+](=O)[O-])cc2)[nH]1`, the inhibition is reported as 44.7% (active).
In the case of `O=C(ON=C1CCN(S(=O)(=O)c2ccccc2)CC1)c1ccc(Cl)cc1`, the inhibition is reported as 65.8% (active).
With `NS(=O)(=O)c1ccc(NC(=S)Nc2ccc(Br)c(Cl)c2)cc1` the inhibition was 55.7% (active).
In the case of `O=C(Nc1cccc(Cl)c1)c1cncn1-c1ccc(F)cc1`, the inhibition is reported as 41.7% (active).
With `O=C(c1cccc(C(=O)N2CCN(c3ccc(F)cc3)CC2)c1)N1CCN(c2ccc(F)cc2)CC1` the inhibition was 40.1% (active).
In the case of `COc1ccc(C(=O)NC(=S)NNC(=O)c2c(-c3ccccc3)noc2C)cc1`, the inhibition is reported as 41.5% (active).
With `CC1CCCC(C)N1C(=O)CN1CCN(c2nc(-c3ccc(F)cc3)cs2)CC1` (centres undefined) the inhibition was 56.2% (active).
For `Cc1oc2c(c1C(=O)N1CCOCC1)C(=O)c1ccccc1C2=O`, the inhibition was 58.7% (active).
With `c1ccc(-c2nc(NCc3ccco3)c3ccccc3n2)cc1` the inhibition was 51.3% (active).
In the case of `CCC(=O)N1CCc2cc(S(=O)(=O)NC(C(=O)N3CCc4ccccc4C3)C(C)C)ccc21` (centres undefined), the inhibition is reported as 40.2% (active).

Compared with `CCOc1ccc(C2=CC(c3ccccc3)n3ncnc3N2)cc1` (centres undefined), `CC1=C(C(=O)OCc2ccccc2)C(c2ccco2)n2ncnc2N1` (centres undefined) is lower in inhibition: 25.5% for the first, 20.9% for the second.

Going from `CCn1c(-c2cc(OC)ccc2OC)csc1=Nc1c(C)n(C)n(-c2ccccc2)c1=O` to `Cc1[nH]n(-c2ccccc2)c(=O)c1CCOC(=O)c1ccc(C(F)(F)F)cc1`, the inhibition falls from 22.1% to 16.7%.

Compared with `COCCNC(=S)N/N=C/c1c(C)[nH]c2ccccc12`, `NS(=O)(=O)c1ccc(NC(=S)NC(=O)c2cccc(Br)c2)cc1` is higher in inhibition: 16.2% for the first, 23.9% for the second.

Going from `COc1cc(/C=C2/C(=O)ON=C2C)ccc1OCc1cccc(F)c1` to `C=CCOc1ccc(/C=C2/C(=O)ON=C2C)cc1OCC`, the inhibition falls from 9.41% to 5.79%.

Going from `O=C(O)c1n[nH]nc1-c1ccccc1` to `Cc1onc(-c2ccccc2)c1C(=O)Nc1ccccc1C#N`, the inhibition rises from -4.76% to 25%.

Going from `O=C(Nc1cccc([N+](=O)[O-])c1)N1CCc2ccccc2C1` to `COC(=O)c1ccc(S(=O)(=O)N2CCc3ccccc3C2)cc1`, the inhibition falls from 13.3% to -7.78%.

Compared with `N#Cc1c(-c2ccccc2)nc(SCc2ccc([N+](=O)[O-])cc2)[nH]c1=O`, `Cc1onc(-c2ccccc2)c1C(=O)NNC(=S)NC(=O)c1ccc(F)cc1` is higher in inhibition: 16.7% for the first, 29.6% for the second.

Compared with `COc1ccc(-c2cnc(SCCNC(=O)c3ccc4c(c3)OCO4)[nH]2)cc1`, `COc1cccc(CNCc2ccc3c(c2)OCO3)c1` is higher in inhibition: -13.2% for the first, -13% for the second.

Compared with `CC(OC(=O)c1ccc(S(=O)(=O)N2CCOCC2)cc1)c1ccccc1` (centres undefined), `Cc1ccccc1-c1ccc(Nc2ccc(C(=O)N3CCOCC3)cc2)nn1` is lower in inhibition: 23.8% for the first, 3.37% for the second.

Compared with `COc1ccc(NC(=O)CCCN2C(=O)C(c3ccccc3)Oc3cccnc32)cc1` (centres undefined), `O=C(NCc1ccncc1)c1ccc(NS(=O)(=O)c2cccc([N+](=O)[O-])c2)cc1` is lower in inhibition: 37% for the first, -9.55% for the second.

Going from `OCC[C@H]1C[C@H](O)[C@@H](O)[C@]2(Cc3ccccc3CO2)O1` to `Cc1ccc(CNC(=O)C2(C(F)(F)F)C/C(=C\Cc3ccccc3)CCCO2)o1` (centres undefined), the inhibition rises from 19% to 29.8%.

Going from `NS(=O)(=O)c1ccc(CCNC(=S)Nc2ccc(S(N)(=O)=O)cc2)cc1` to `OCCCNC(c1ccccc1)c1ccc(O)cc1` (centres undefined), the inhibition falls from 8.83% to -5.16%.

Compared with `CCOC(=O)c1csc(CCNC(=O)c2oc3c(Cl)cc(C)cc3c2C)n1`, `CCn1cc(C(=O)Nc2cc(C)ccc2C)c(=O)c2ccc(C)nc21` is lower in inhibition: 19.2% for the first, 6.54% for the second.

Compared with `O=C(Nc1cccc(Cl)c1)c1cc(S(=O)(=O)N2CCCCC2)c[nH]1`, `CCC(=O)Nc1nc(C)c(C(=O)Nc2cccc(Cl)c2)s1` is higher in inhibition: -3.59% for the first, 2.36% for the second.

Compared with `O=C(c1cc2cc(F)ccc2[nH]1)N1CCN(c2ccc(F)cc2)CC1`, `O=C(c1cc(C(=O)N2CCN(c3ccc(F)cc3)CC2)cc([N+](=O)[O-])c1)N1CCN(c2ccc(F)cc2)CC1` is lower in inhibition: -10.5% for the first, -17.5% for the second.

Going from `C=CCNc1nc(N)c(C(=C(C#N)C#N)c2ccccc2)s1` to `Clc1cccc(-c2nc(NCC3CCCO3)c3ccccc3n2)c1` (centres undefined), the inhibition falls from 32% to 17.9%.

Going from `O=C(Nc1c(Cl)cccc1Cl)C1CCC1` to `COC(=O)C1CCN(C(=O)c2ccc3oc(Cc4ccc(Cl)cc4)nc3c2)CC1`, the inhibition falls from 18.6% to 14.5%.

Going from `CCc1cc(C(=O)Nc2nnc(C3CC3)s2)sc1C` to `Cc1occc1-c1nnc(SCC(=O)NC2(C#N)CCCC2)n1C`, the inhibition falls from 14.7% to -2.1%.

Going from `O=C(COC(=O)C1CCCO1)Nc1nc(-c2ccc(F)cc2)cs1` (centres undefined) to `c1ccc2c(NCC3CCCO3)nc(-c3ccncc3)nc2c1` (centres undefined), the inhibition rises from 5.58% to 33.4%.

Going from `O=C(CN1CCN(c2nc(-c3ccccc3)cs2)CC1)NCc1ccc2c(c1)OCO2` to `CCC(=O)N1CCc2cc(S(=O)(=O)CCC(=O)N3CCN(c4ccccc4F)CC3)ccc21`, the inhibition falls from 30.8% to 22%.

First: CCOC(=O)C1=C(C)NC(C)=C(C(=O)OCC)C1C1=COCCO1
Second: CCOC(=O)N1CCC(NC(=O)C(NS(=O)(=O)c2ccc3c(c2)CCN3C(=O)CC)C(C)C)CC1 (centres undefined)
The inhibition of the first is higher: 4.91% for the first, -1.74% for the second.

First: COC1=C(N2CCOCC2)C(=O)c2ccccc2C1=O
Second: COc1ccccc1-c1cnn2c(N3CCOCC3)cc(C)nc12
The inhibition of the first is higher: 9.96% for the first, 4.69% for the second.

Going from `CN1CCC(CN)(N2CCN(c3ccccc3)CC2)CC1` to `COc1ccc(C(=O)NC(=S)N2CCNC(=O)C2CC(=O)OC(C)C)cc1` (centres undefined), the inhibition falls from 16.4% to -10.3%.
